High-throughput results (PubChem BioAssay)
PAFAH1B3 inh – PAFAH1B3 (human) inhibition | inhibition, % at 3.39 µM | recombinant PAFAH1B3, FP-rhodamine probe, fluorescence polarization | actives 0.28% (n = 340,000);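 active = inhibition above the screen-wide average of all tested compounds plus 3 SD, cut at about 25% in these data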;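 note: 0% = enzyme with DMSO only and 100% = wells lacking PAFAH1B3 protein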
PAFAH2 inh – inhibitors of human PAFAH2 | Q99487 | recombinant PAFAH2, FP-rhodamine activity probe, fluorescence polarization | inhibition, % at 3.39 µM | actives 0.99% (n = 340,000);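 active = inhibition above the mean over all tested compounds plus 3 SD, cut at about 30% in these data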;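 note: inhibitors block probe labeling of enzyme so polarization drops; 0% = enzyme with DMSO and 100% = wells lacking PAFAH2 protein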
pPAFAH inh – pPAFAH (human) enzyme inhibition. actives 1.5% (n = 330,000). recombinant pPAFAH, FP-rhodamine probe fluorescence polarization. Q13093. AID 463082. inhibition, % at 3.39 µM;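 active = inhibition above the mean inhibition across the screen plus 3 SD, cut at about 25% in these data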;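 note: inhibitors block binding of the rhodamine activity-based probe so polarization drops; 0% = enzyme with DMSO and 100% = wells lacking pPAFAH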
Target sequence (Q13093 whole entry, looked up): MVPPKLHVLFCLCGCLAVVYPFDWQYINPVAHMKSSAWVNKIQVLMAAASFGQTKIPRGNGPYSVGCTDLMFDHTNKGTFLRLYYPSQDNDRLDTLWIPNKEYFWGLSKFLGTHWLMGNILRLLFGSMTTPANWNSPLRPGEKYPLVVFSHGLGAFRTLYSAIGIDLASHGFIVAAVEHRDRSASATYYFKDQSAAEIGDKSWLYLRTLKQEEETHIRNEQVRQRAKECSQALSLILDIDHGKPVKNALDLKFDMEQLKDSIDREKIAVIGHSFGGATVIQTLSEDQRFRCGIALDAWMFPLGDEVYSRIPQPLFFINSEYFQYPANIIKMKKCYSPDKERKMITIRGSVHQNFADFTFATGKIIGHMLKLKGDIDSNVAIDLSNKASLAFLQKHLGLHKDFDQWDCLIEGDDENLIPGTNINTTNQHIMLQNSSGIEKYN
PAFAH1B2 inh – blocks human PAF acetylhydrolase 1b catalytic subunit 2 | P68402 | recombinant PAFAH1B2, FP-rhodamine activity probe, fluorescence polarization | inhibition, % at 3.39 µM | actives 1.2% (n = 340,000) | AID 492953;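 active = inhibition above the mean of all tested compounds plus 3 SD, cut at about 24% in these data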;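 note: 0% = enzyme with DMSO and 100% = wells lacking PAFAH1B2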
Target sequence (P68402 whole entry, looked up): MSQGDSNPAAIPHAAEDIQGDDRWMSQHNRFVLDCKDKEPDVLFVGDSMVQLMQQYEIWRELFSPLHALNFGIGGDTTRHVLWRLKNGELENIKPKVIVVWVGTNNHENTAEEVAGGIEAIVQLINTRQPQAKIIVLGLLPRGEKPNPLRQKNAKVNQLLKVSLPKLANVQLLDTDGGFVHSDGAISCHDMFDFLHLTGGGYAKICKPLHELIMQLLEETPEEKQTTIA
PP1 counter – blocks human PP1-alpha phosphatase, a PP5 counter-screen. P62136. purified PP1alpha, OMFP fluorescence. inhibition, % at 6.7 µM. actives 0.9% (n = 320,000). AID 2235;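 active = inhibition above the mean inhibition of all tested compounds plus 3 SD, computed separately for each screening campaign, cut at about 15% in these data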
PP5 inh – blocks human protein phosphatase 5 activity | inhibition, % at 6.7 µM | actives 0.18% (n = 320,000) | purified PP5c, OMFP substrate fluorescence;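 active = inhibition above the campaign's mean inhibition across all tested compounds plus 3 SD, cut at about 9.5% in these data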;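 note: 0% = DMSO only and 100% = 100 µM cantharidin control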
PAFAH2 confirm – PAFAH2 (human) inhibition, confirmed. actives 65% (n = 2,300). shares compounds with PAFAH2 inh. inhibition, % at 3.39 µM. recombinant PAFAH2, FP-rhodamine activity probe, fluorescence polarization;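 active = mean inhibition over three repeats above a set limit taken from the earlier primary screen, cut at about 30% in these data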;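 note: inhibitor blocks binding of rhodamine activity probe so polarization falls; 0% = enzyme with DMSO and 100% = wells lacking PAFAH2 protein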
Starred values were filed as active, the others as inactive; . = no result given. This is a sample that favours compounds with a hit; in the whole collection about 3.4% have one here.

SMILES | PAFAH1B3 inh | PAFAH2 inh | pPAFAH inh | PAFAH1B2 inh | PP1 counter | PP5 inh | PAFAH2 confirm
CC1(NC(=O)NCCCCCCNC(=O)NC2(C)CCS(=O)(=O)C2)CCS(=O)(=O)C1 (stereo unspecified) | 5.6 | 44.5* | 2.5 | -1.6 | 2.0 | 0.7 | 37.4*
O=C(O)/C(=C\c1ccccc1OC(F)F)c1ccc(-c2ccccc2)cc1 | 2.6 | 49.1* | 13.2 | -4.3 | 10.9 | 3.4 | 40.1*
COc1cc(/C=C/C(=O)OCC(=O)Nc2ccc(NC(C)=O)cc2)cc(S(=O)(=O)N2CCc3ccccc32)c1OC | 10.1 | 3.1 | 2.0 | -4.2 | -6.4 | -1.7 | .
Cc1nc(C)c(C(=O)OCC(=O)NCc2ccccc2)s1 | 11.0 | 32.0* | 2.6 | 0.6 | -3.4 | -1.1 | 20.2
O=C(Cc1ccccc1[N+](=O)[O-])OCC(=O)N1CCN(c2ccccc2)CC1 | 14.0 | 4.2 | 4.7 | 1.7 | -0.7 | 0.2 | .
Fc1ccc(NC(=S)NCc2cccs2)cc1 | 2.3 | 11.2 | -2.8 | 5.0 | 0.1 | 0.3 | .
O=C(COC(=O)c1ccc(O)cc1)NCCCc1ccccc1 | 2.0 | 31.9* | . | 2.6 | . | . | 22.2
COc1ccc(C(=O)OCC(=O)N2CCN(S(=O)(=O)c3ccc(C)cc3)CC2)cc1[N+](=O)[O-] | 8.6 | -2.5 | . | 16.1 | . | . | .
CC(C)(C)c1ccc(NC(=O)COC(=O)c2ccc(CN3CCCC3=O)cc2)cc1 | 6.3 | 60.8* | 13.4 | -0.4 | 0.8 | 2.8 | 50.5*
COC(=O)Cn1c(=NC(=O)c2nc3ccccc3s2)sc2cc(S(C)(=O)=O)ccc21 | . | . | 0.3 | . | 0.4 | -1.0 | .
CSc1nc(N)c(NC(=O)c2ccc(Br)o2)c(=O)[nH]1 | 2.9 | -8.3 | -4.8 | -3.1 | -3.5 | 1.6 | .
CCOC(=O)C1=C(O)C(=O)NC(c2ccccc2)=C(OCC)C1 | -1.2 | 7.1 | 5.1 | -3.1 | -0.9 | 1.1 | .
CC1=NN(c2ccc(C)cc2)C(=O)/C1=C\C=C\c1ccccc1 | 9.9 | 19.7 | 2.2 | -2.0 | 0.6 | 4.4 | .
COc1cccc(/C=C/C(=O)OCC(=O)NCC2CCCO2)c1 (stereo unspecified) | -1.9 | 13.1 | 0.5 | -1.0 | -1.6 | -0.4 | .
O=C(CSc1cccc[n+]1[O-])c1ccccc1Br | 2.1 | 39.3* | 0.0 | 3.5 | -2.6 | 1.7 | 38.7*
COc1cccc(-c2coc3c(C)c4oc(=O)c(CC(=O)O)c(C)c4cc23)c1 | 10.7 | 4.2 | 2.1 | 4.1 | 1.4 | 1.0 | .
COc1cccc(/C=C/C(=O)OCC(=O)NC2CC2)c1 | 9.2 | 41.1* | 1.9 | 0.6 | -0.2 | 2.3 | 38.4*
COc1ccc(Cl)cc1NC(=O)COC(=O)c1c(-c2ccccc2)noc1C | 1.4 | 7.1 | -4.5 | 4.9 | 1.7 | 5.6 | .
O=C1CNC(=S)N1CCCc1ccccc1 | 4.9 | 3.4 | -1.4 | 9.2 | 0.0 | 1.1 | .
Cc1ccc(C(=O)COC(=O)c2ccc(Cl)c(N)c2)s1 | 8.0 | 32.1* | 7.4 | -2.0 | -5.5 | -0.8 | 22.3
Cc1ccc(C(=O)O/N=C(\N)Cc2cccs2)cc1[N+](=O)[O-] | 5.5 | 36.3* | 13.5 | 3.2 | -2.4 | 0.3 | 12.4
O=C1c2ccccc2C(O)(c2ccccc2)N1c1ccc([N+](=O)[O-])cc1Cl (stereo unspecified) | 11.7 | 12.0 | . | 5.2 | . | . | .
COCCN(C(=S)Nc1c(C)cc(C)cc1C)C(C)c1cccs1 (stereo unspecified) | 5.0 | 31.3* | 7.0 | 1.8 | -0.9 | 0.5 | 28.2
CC(C)(C)C(CO)NC(=O)c1ccc[nH]1 (stereo unspecified) | 7.3 | -5.5 | -1.6 | -3.1 | -2.3 | 0.0 | .
Cc1cc(Br)ccc1NC(=O)CN(C)C(=O)c1cccc(S(=O)(=O)N2CCN(C)CC2)c1 | 10.3 | 6.0 | . | 8.6 | . | . | .
SMILES | PAFAH1B3 inh | PAFAH2 inh | pPAFAH inh | PAFAH1B2 inh | PP1 counter | PP5 inh | PAFAH2 confirm
COc1ccc(C(CNC(=O)c2cccc(S(=O)(=O)NCc3ccccc3)c2)N2CCOCC2)cc1 (stereo unspecified) | 1.1 | -4.6 | 4.3 | 1.4 | -3.2 | -0.9 | .
COc1ccc(C(=O)O/N=C(\C)c2ccccc2)cc1 | 3.3 | 61.6* | 9.8 | 1.0 | 0.9 | -0.8 | 44.9*
Cc1cc(C)c[n+](CC(=O)c2ccc(C)c([N+](=O)[O-])c2)c1 | 6.4 | -4.4 | -0.6 | -1.7 | 0.7 | -0.6 | .
Cc1ccc(NC(=O)COC(=O)c2ccc(C)c(S(=O)(=O)N3CCOCC3)c2)cc1 | 7.7 | 70.6* | . | 5.0 | . | . | 70.7*
Cc1nc2cc(N3CCN(C)CC3)c(NC(=O)Cc3ccccc3)cc2c(=O)n1Cc1ccccc1 | 5.7 | 41.7* | 6.1 | -2.7 | 2.1 | -1.2 | 26.7
COc1ccccc1/C=C/C(=O)OCC(=O)NC(=O)NC1CCCC1 | -6.0 | 58.3* | -1.6 | 4.7 | . | . | 44.0*
CC1(OC(=O)C2CCCC2)C(=O)C=C2C=C(c3ccsc3)N(CC3CC3)C=C2C1=O (stereo unspecified) | 16.1 | 0.3 | -2.9 | 3.2 | 1.1 | -6.9 | .
COc1ccc(Cl)cc1NC(=O)C(C)OC(=O)C1=NNC(=O)CC1 (stereo unspecified) | 4.7 | -3.7 | 1.5 | 0.4 | -2.5 | -1.4 | .
Cc1c(C(=O)NC2CCOC2)oc2c(F)cccc12 (stereo unspecified) | 10.5 | -9.2 | 3.5 | 5.4 | -3.4 | 3.0 | .
Cc1ccc(C(=O)OCC(=O)NC2CC2)cc1S(=O)(=O)N1CCOCC1 | 3.9 | 50.7* | 12.4 | -4.7 | -0.7 | 3.3 | 32.1*
Cc1cccc(C(=O)OCC(=O)Nc2ccc3c(c2)OCCO3)c1 | 4.8 | 61.1* | 4.8 | 3.5 | -0.2 | 1.4 | 58.2*
O=C(NC1CC1)C1CCN(S(=O)(=O)c2ccc(Cl)c([N+](=O)[O-])c2)CC1 | 7.3 | 22.3 | -0.8 | 6.5 | -1.4 | 5.2 | .
CCCOC(=O)c1ccc(NC(=O)c2ccccc2OC)cc1 | 2.5 | 2.8 | 0.6 | 0.2 | -3.6 | 2.1 | .
CCOC(=O)[C@H]1[C@H]2COc3cc(OC)ccc3[C@@H]2N2C(=O)N(c3ccc(Cl)cc3)C(=O)[C@@]12C | -7.5 | 5.5 | 2.7 | 4.4 | -3.8 | 0.7 | .
CCc1cc(=O)oc2c3c(cc(OCC(=O)NCCC(=O)O)c12)OC(C)(C)CC3 | 1.3 | 37.9* | 23.4 | 3.5 | -6.4 | 0.4 | 23.1
O=C(NC(=S)NCCc1ccccn1)c1ccco1 | 5.6 | 4.9 | -0.9 | 1.6 | 3.5 | 2.2 | .
Cc1ccc(NC(=O)COC(=O)c2c(C)nn(-c3ccccc3)c2C)cc1 | 0.8 | 19.4 | 2.0 | -0.9 | -4.4 | 0.5 | .
Cc1ccc(C(=O)OCC(=O)NCc2cccs2)c(C)c1 | 6.1 | 31.7* | 1.4 | -2.6 | -2.6 | -1.7 | 25.0
O=C(NN1CCOCC1)c1ccccc1NS(=O)(=O)c1ccc(F)cc1F | 2.6 | 70.0* | 0.0 | 3.2 | . | . | 78.4*
Cc1nc(C)c(C(=O)OCC(=O)Nc2ccccc2SCC#N)s1 | -6.5 | 43.2* | 5.9 | 0.6 | 2.7 | 2.9 | 32.8*
O=C(COC(=O)C1CC1)NCc1ccccc1Cl | -0.2 | 58.3* | 4.6 | 4.9 | -5.4 | -1.9 | 51.6*
O=C(COC(=O)c1cccc(F)c1)Nc1ccc2c(c1)OCCO2 | 2.8 | 31.2* | 9.3 | 1.9 | -5.7 | 1.8 | 27.2
O=C(COc1ccc2c(c1)CCC2)Nc1ccccn1 | 2.0 | -1.4 | 3.0 | 4.0 | -0.6 | 1.5 | .
